From PubChem BioAssay (Tox21)
Records with an inconclusive call do not appear. Active and inactive are the calls of the source. Unless noted, calls come from the whole dose curve.

Tests used:
[1] = Nuclear factor erythroid 2-related factor 2/antioxidant responsive element (Nrf2/ARE) small molecule agonists: qHTS cell viability counter screen in human keratinocytes (AID 1919968; active = well fitted curve in the direction sought with a large enough effect in the repeat runs; an effect the other way counts as inactive or inconclusive; note: nearly all actives have a fitted effect of over 55% in size; note: potency is the fitted concentration of half-maximal effect)
How it was run: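 Measured as CellTiter-Fluor fluorescence, this readout tracks cytotoxicity in the same wells as the ARE-luciferase screen. HaCaT reporter cells (1,500/well) received compounds after a 5 h pre-incubation and were exposed for 23 h.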

[2] = Nuclear factor erythroid 2-related factor 2/antioxidant responsive element (Nrf2/ARE) small molecule agonists: luciferase reporter gene qHTS assay in human keratinocytes (AID 1919969); note: nearly all actives have a fitted effect of over 35% in size; note: potency is the fitted concentration of half-maximal effect
[3] = target: Gonadotropin-releasing hormone receptor (Homo sapiens) (UniProt P30968); assay: Human gonadotropin-releasing hormone receptor (GnRHR) small molecule agonists, calcium flux assay in GnRHR-HEK293 cells (AID 1920063); note: nearly all actives have a fitted effect of over 35% in size
How it was run: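 Fluorescence kinetics (480 nm excitation, 540 nm emission; 3 min, 1 s steps) report calcium mobilisation in human GnRHR-HEK293 cells in agonist mode. Dye incubation: 1 h, 37 C.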

[4] = target: KiSS-1 receptor (Homo sapiens) (UniProt Q969F8); assay: Human kisspeptin (KISS1R) small molecule agonists, calcium flux assay in KISS1R-HEK293 cells (AID 1920064; active = well fitted curve in the direction sought with a large enough effect in the repeat runs; an effect the other way counts as inactive or inconclusive)
How it was run: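 Measures KISS1R agonism through calcium-sensitive dye fluorescence in stably transfected HEK293 cells, read for 3 min after pin-tool compound delivery; 15-point titrations in triplicate.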

[5] = G protein-coupled receptor (GPCR) small molecule agonists, calcium flux assay: HEK293 wild type cell line counter screen (AID 1920065)
How it was run: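 Readout: fluorescence at 480 nm excitation/540 nm emission, sampled at 1 s intervals for 3 min. Cells had been cultured 18 h, then dye-loaded 1 h at 37 C before compound or ATP addition.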

[6] = p53 small molecule agonists, cell-based qHTS assay with human liver microsomes (AID 1963577);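 note: p53 response element beta-lactamase reporter cells with liver microsomes plus NADPH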
How it was run: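 With metabolic activation: human liver microsomes (0.5 mg/mL final) plus NADPH (0.5 mg/mL final) added alongside compounds to p53RE-bla cells; 16 h 37 C exposure; beta-lactamase read by LiveBLAzer fluorescence.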

[7] = p53 small molecule agonists, cell-based qHTS assay with rat liver microsomes (AID 1963578)
How it was run: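 Metabolic activation by rat liver microsomes and NADPH, each 0.5 mg/mL final, added right after compounds to p53RE-bla reporter cells (4,000/well, plated 5 h earlier). 16 h at 37 C, then LiveBLAzer substrate for 2 h at room temperature in the dark; fluorescence read-out.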

[8] = p53 small molecule agonists, cell-based qHTS assay with human liver microsomes: qHTS cell viability counter screen (AID 1963579); note: nearly all actives have a fitted effect of over 45% in size
How it was run: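 Metabolic activation used human liver microsomes and NADPH, both 0.5 mg/mL final, over 16 hours at 37 C on p53RE-bla cells (4,000/well). Cytotoxicity measured by CellTiter-Glo luminescence, 30 min at room temperature.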

[9] = p53 small molecule agonists, cell-based qHTS assay with rat liver microsomes: qHTS cell viability counter screen (AID 1963580); note: nearly all actives have a fitted effect of over 45% in size
How it was run: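 Viability is assessed in parallel with the p53 reporter read: HCT-116 p53RE-bla cells receive compounds plus rat microsomes and NADPH (0.5 mg/mL final apiece), incubate 16 h at 37 C, and then CellTiter-Glo luminescence is recorded.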

[10] = p53 small molecule agonists, cell-based qHTS assay: qHTS cell viability counter screen (AID 1963581); note: nearly all actives have a fitted effect of over 45% in size
How it was run: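 In the same plates used for the p53 bla reporter, HCT-116 cells given compounds for 16 h at 37 C received CellTiter-Glo; luminescence was recorded 30 min later at room temperature.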

[11] = p53 small molecule agonists, cell-based qHTS assay (AID 1963582; active = well fitted activation curve with a large enough effect in the signal ratio in the repeat runs, not every such curve was filed as active; the % refers to the signal ratio)
How it was run: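 Compounds are pin-transferred in DMSO onto p53RE-bla cells and incubated 16 h at 37 C. The B/G FRET beta-lactamase substrate is then applied for 2 h at RT and fluorescence recorded.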

[12] = target: 5-hydroxytryptamine receptor 2A (Homo sapiens) (UniProt P28223); assay: 5-hydroxytryptamine receptor 2A (HTR2A) small molecule agonists, cell-based qHTS assay (AID 1963587); note: nearly all actives have a fitted effect of over 30% in size
How it was run: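 CHO cells stably expressing human HTR2A, plated 18 h, loaded with calcium dye 1 h at 37 C. Agonist mode: compounds added and intracellular calcium fluorescence recorded kinetically for 2 min at 1 sec intervals.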

[13] = target: Muscarinic acetylcholine receptor M1 (Homo sapiens) (UniProt P11229); assay: Cholinergic receptor muscarinic 1 (CHRM1) small molecule antagonists, cell-based qHTS assay (AID 1963588); note: nearly all actives have a fitted effect of over 40% in size
How it was run: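 CHRM1-CHO calcium-flux assay, antagonist mode. Cells were seeded 18 h, dye-loaded 1 h at 37 C and given compound for 5 min at RT, then acetylcholine was added at 50nM. FDSS fluorescence was read 3 min; 15 concentrations, three runs.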

[14] = target: Muscarinic acetylcholine receptor M1 (Homo sapiens) (UniProt P11229); assay: Cholinergic receptor muscarinic 1 (CHRM1) small molecule agonists, cell-based qHTS assay (AID 1963589); note: nearly all actives have a fitted effect of over 35% in size
How it was run: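 Each compound was tested at 15 concentrations across three independent runs on dye-loaded CHO cells stably expressing human CHRM1, reading intracellular calcium fluorescence kinetically at 1 sec intervals.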

[15] = target: Beta-2 adrenergic receptor (Homo sapiens) (UniProt P07550); assay: Adrenergic beta2 receptor (ADRB2) small molecule antagonists, cell-based qHTS assay (AID 1963592); note: series mostly up to about 92 µM; nearly all actives have a fitted effect of over 50% in size
How it was run: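 Cells (CHO, stable ADRB2 overexpression) incubated 18-20hr at 37C; compounds added from DMSO; agonist mix (1nM isoproterenol, 100uM IBMX, 25uM Ro-20-1724) added; 0.5hr RT; d2-cAMP and anti-cAMP-cryptate added; 1hr RT; 665/615 nm read.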

[16] = target: D(2) dopamine receptor (Homo sapiens) (UniProt P14416); assay: Dopamine D2 receptor (DRD2) small molecule agonists, cell-based qHTS assay (AID 1963594); note: nearly all actives have a fitted effect of over 35% in size
How it was run: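 HEK293 cells stably expressing human DRD2, pre-treated with PDE inhibitor Ro20-1724 (0.1 mM final) and compound 10 min at room temperature, then stimulated with NKH477 (200nM […]) for 30 min. cAMP read by HTRF (665/620 nm).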

[17] = target: D(2) dopamine receptor (Homo sapiens) (UniProt P14416); assay: Dopamine D2 receptor (DRD2) small molecule antagonists, cell-based qHTS assay (AID 1963595; active = well fitted inhibition curve with a large enough effect in the signal ratio in the repeat runs, with a control signal flat; the % refers to the signal ratio)
How it was run: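 HEK293 cells stably expressing DRD2, preincubated with 0.1 mM Ro20-1724 and compounds 10 min, were stimulated with 200 nM NKH477 plus 12 nM quinpirole for 30 min at room temperature; cAMP measured by HTRF (665/620 nm).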

[18] = cAMP Responsive Elements (CRE) small molecule agonists, cell-based qHTS assay (AID 1963590)
How it was run: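 Cell line: CRE-bla HEK 293T; medium DMEM/10% dialyzed FBS/0.1 mM NEAA/1 mM pyruvate/25 mM HEPES; 3 h compound exposure; beta-lactamase FRET readout after 2 h substrate loading at RT.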

[19] = cAMP Responsive Elements (CRE) small molecule antagonists, cell-based qHTS assay (AID 1963591; active = well fitted inhibition curve with a large enough effect in the signal ratio in the repeat runs, not every such curve was filed as active; the % refers to the signal ratio)
How it was run: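 Inhibition of NKH477-driven (0.25 uM final) CRE-beta-lactamase signal in HEK293T cells, 3 h compound exposure at 37 °C, detected by FRET substrate fluorescence.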

[20] = target: 5-hydroxytryptamine receptor 2A (Homo sapiens) (UniProt P28223); assay: 5-hydroxytryptamine receptor 2A (HTR2A) small molecule antagonists, cell-based qHTS assay (AID 1963586); note: nearly all actives have a fitted effect of over 45% in size; note: potency is the fitted concentration of half-maximal effect
How it was run: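 Antagonist-mode intracellular calcium assay: DOI (4 nM) added after 5 min compound pre-incubation at room temperature to dye-loaded HTR2A-CHO cells. Fluorescence followed for 3 min, sampled every second.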

Measured: Potency

D(2) dopamine receptor (Homo sapiens), sequence (P14416 whole entry, looked up): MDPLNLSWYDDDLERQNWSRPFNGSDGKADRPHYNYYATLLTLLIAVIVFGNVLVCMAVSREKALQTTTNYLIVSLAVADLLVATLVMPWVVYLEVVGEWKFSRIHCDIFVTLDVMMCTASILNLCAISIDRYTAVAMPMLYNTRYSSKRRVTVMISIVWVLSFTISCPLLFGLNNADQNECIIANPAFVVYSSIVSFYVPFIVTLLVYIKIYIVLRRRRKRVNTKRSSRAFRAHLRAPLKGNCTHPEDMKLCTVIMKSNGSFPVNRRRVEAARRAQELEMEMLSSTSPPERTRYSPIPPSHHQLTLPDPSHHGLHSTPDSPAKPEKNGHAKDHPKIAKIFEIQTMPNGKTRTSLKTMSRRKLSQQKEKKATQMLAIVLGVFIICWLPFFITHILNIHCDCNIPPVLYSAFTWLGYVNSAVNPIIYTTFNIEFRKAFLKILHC
KiSS-1 receptor (Homo sapiens), sequence (Q969F8 whole entry, looked up): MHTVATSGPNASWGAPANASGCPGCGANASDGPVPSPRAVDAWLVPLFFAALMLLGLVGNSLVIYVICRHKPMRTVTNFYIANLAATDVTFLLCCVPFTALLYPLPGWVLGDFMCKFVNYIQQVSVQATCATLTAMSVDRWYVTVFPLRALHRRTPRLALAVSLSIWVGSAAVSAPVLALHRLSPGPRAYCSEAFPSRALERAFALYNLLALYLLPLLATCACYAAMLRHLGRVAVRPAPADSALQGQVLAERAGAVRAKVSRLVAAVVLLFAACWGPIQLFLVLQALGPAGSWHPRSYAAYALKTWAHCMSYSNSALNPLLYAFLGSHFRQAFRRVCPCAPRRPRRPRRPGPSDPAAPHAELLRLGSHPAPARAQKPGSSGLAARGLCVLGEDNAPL
Beta-2 adrenergic receptor (Homo sapiens), sequence (P07550 whole entry, looked up): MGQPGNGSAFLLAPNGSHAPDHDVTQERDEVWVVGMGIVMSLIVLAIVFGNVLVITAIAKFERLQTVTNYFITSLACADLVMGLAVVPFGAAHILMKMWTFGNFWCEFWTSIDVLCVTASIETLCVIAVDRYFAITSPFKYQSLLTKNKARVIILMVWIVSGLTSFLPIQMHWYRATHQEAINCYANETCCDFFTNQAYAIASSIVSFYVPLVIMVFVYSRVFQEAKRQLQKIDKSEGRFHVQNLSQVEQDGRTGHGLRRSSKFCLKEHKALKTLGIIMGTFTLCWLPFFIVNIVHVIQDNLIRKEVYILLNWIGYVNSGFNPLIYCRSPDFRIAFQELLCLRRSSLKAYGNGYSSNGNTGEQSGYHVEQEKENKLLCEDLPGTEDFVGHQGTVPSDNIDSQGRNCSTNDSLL
Muscarinic acetylcholine receptor M1 (Homo sapiens), sequence (P11229 whole entry, looked up): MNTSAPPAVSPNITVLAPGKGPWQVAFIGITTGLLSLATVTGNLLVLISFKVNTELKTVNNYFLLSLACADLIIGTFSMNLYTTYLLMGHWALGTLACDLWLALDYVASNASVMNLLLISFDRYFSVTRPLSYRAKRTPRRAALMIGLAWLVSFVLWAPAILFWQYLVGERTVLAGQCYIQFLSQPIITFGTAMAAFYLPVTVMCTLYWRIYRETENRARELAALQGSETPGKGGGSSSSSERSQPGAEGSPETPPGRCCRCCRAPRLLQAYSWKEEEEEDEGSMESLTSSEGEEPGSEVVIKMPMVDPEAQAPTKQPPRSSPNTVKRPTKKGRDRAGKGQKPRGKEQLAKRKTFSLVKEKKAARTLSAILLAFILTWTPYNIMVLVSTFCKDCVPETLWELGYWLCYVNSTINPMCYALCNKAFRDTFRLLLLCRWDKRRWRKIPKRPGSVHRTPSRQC
5-hydroxytryptamine receptor 2A (Homo sapiens), sequence (P28223 whole entry, looked up): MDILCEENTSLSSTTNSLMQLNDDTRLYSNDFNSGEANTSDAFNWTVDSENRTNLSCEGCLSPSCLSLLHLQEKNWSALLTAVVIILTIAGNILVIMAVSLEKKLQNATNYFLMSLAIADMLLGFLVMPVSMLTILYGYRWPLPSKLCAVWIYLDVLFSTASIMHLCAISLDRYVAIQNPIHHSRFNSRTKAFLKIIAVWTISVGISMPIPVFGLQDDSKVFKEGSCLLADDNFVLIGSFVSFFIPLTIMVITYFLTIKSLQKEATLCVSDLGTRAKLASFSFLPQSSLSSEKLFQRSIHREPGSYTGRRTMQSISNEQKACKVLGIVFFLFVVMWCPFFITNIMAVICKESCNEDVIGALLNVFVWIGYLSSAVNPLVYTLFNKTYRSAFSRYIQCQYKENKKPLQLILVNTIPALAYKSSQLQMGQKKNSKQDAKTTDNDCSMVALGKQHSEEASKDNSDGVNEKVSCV
Gonadotropin-releasing hormone receptor (Homo sapiens), sequence (P30968 whole entry, looked up): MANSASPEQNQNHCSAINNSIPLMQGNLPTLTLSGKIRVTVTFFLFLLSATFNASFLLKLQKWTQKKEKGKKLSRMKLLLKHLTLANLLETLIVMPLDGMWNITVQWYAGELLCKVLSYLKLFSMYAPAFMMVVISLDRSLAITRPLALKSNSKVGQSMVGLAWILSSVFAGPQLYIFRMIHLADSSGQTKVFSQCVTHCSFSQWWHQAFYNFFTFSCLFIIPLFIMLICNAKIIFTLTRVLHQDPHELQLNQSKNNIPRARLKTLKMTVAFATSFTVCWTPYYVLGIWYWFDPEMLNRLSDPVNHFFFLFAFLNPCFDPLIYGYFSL

C=CCOC(C)=O
not listed: [18] | [19] | [20]
inactive: all other assays above

CC#Cc1cc(C)nc(Nc2ccccc2)n1
active: [2] 48.5 µM
not listed: [15] | [16] | [20]
inactive: all other assays above

O=C(Cl)c1ccc(Cl)cc1
not listed: [11]
inactive: all other assays above

O=C(N/N=C/c1ccc([N+](=O)[O-])o1)c1cc([N+](=O)[O-])cc([N+](=O)[O-])c1O
active: [2] 29.8 µM
not listed: [12] | [13] | [14] | [18] | [20]
inactive: all other assays above

Clc1cccc(N2CCNCC2)c1
not listed: [12] | [15] | [20]
inactive: all other assays above

Nc1cc(Cl)ccc1Cl
not listed: [20]
inactive: all other assays above

O=c1oc2ccccc2c(O)c1C1CCCc2ccccc21 (stereo unspecified)
not listed: [15] | [20]
inactive: all other assays above

CC1=C2C[C@H]3[C@@H](CC=C4C[C@@H](O)CC[C@@]43C)[C@@H]2CC[C@]12O[C@@H]1C[C@H](C)CN[C@H]1[C@H]2C
active: [1] 11.9 µM
not listed: [12] | [13]
inactive: all other assays above

N#Cc1c(Cl)cccc1Cl
not listed: [13] | [18] | [20]
inactive: all other assays above

Brc1ccccc1
not listed: [12] | [13] | [14] | [19] | [20]
inactive: all other assays above

CCS(=O)(=O)C(C)(C)S(=O)(=O)CC
not listed: [13] | [16] | [20]
inactive: all other assays above

CCC(=O)C(CCN(C)C)(c1ccccc1)c1ccccc1
active: [20] 16.3 µM
not listed: [12] | [13] | [18] | [19]
inactive: all other assays above

COc1cc(CC#N)cc(OC)c1OC
not listed: [12] | [20]
inactive: all other assays above

CCN(C(C)=O)c1cccc(-c2ccnc3c(C#N)cnn23)c1
not listed: [12] | [13] | [14] | [16] | [18] | [19] | [20]
inactive: all other assays above

CCO[C@H]1O[C@@H]2OC3(C)CC[C@H]4[C@H](C)CC[C@@H]([C@H]1C)[C@@]24OO3
not listed: [12] | [13] | [19]
inactive: all other assays above

CC(C)NCC(O)c1ccccc1Cl (stereo unspecified)
not listed: [12] | [13] | [14] | [17] | [18] | [19] | [20]
inactive: all other assays above
